# Compounds without any hit were thinned out: in the full panel of roughly 83,000, 20% have a hit.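 Single-dose data. Exposure time 48 hours. Values below 10 considered active.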 A number with no mark means an inactive call. Active and inactive are the calls of the source.
# Legend:
# Experiment in all cases: NCI-60 one-dose screen, 48 h (100 = growth as untreated, 0 = no growth, -100 = all killed)
# Details in all cases: 10 µM
# DU-145 prostate = system: DU-145 prostate
# MALME-3M melanoma = system: MALME-3M melanoma
# MDA-MB-231 breast = system: MDA-MB-231 breast
# RXF 393 renal = system: RXF 393 renal
# SF-268 CNS = system: SF-268 CNS
# SF-295 CNS = system: SF-295 CNS
# SF-539 CNS = system: SF-539 CNS
# UACC-257 melanoma = system: UACC-257 melanoma
# M14 melanoma = system: M14 melanoma
# HCT-15 colon = system: HCT-15 colon
# HT29 colon = system: HT29 colon
# SNB-75 CNS = system: SNB-75 CNS
# SNB-19 CNS = system: SNB-19 CNS
# U251 CNS = system: U251 CNS
# PC-3 prostate = system: PC-3 prostate
# SK-MEL-5 melanoma = system: SK-MEL-5 melanoma
# UACC-62 melanoma = system: UACC-62 melanoma
# LOX IMVI melanoma = system: LOX IMVI melanoma
# K-562 leukemia = system: K-562 leukemia
# SK-MEL-28 melanoma = system: SK-MEL-28 melanoma
Compound,growth (DU-145 prostate),growth (MALME-3M melanoma),growth (MDA-MB-231 breast),growth (RXF 393 renal),growth (SF-268 CNS),growth (SF-295 CNS),growth (SF-539 CNS),growth (UACC-257 melanoma),growth (M14 melanoma),growth (HCT-15 colon),growth (HT29 colon),growth (SNB-75 CNS),growth (SNB-19 CNS),growth (U251 CNS),growth (PC-3 prostate),growth (SK-MEL-5 melanoma),growth (UACC-62 melanoma),growth (LOX IMVI melanoma),growth (K-562 leukemia),growth (SK-MEL-28 melanoma)
Cc1cc2c(c(O)c1Br)-c1ncoc1C(=O)[C@]1(C)CC[C@H](C(C)C)[C@H]21,54%,31%,48.9%,60.6%,49.4%,22.9%,14.3%,15.1%,18.9%,7.31% (active),5.42% (active),59.6%,45%,26.7%,9.6% (active),-29.9% (active),33.1%,35.6%,–,–
S=c1nc(-c2ccccc2)cc(-c2cc3ccccc3nc2Cl)[nH]1,90.5%,66.4%,–,91.2%,70.5%,55.8%,72.3%,81.6%,36.7%,49.7%,67.6%,23.4%,81.2%,83.2%,60.1%,32.1%,43.8%,44.9%,14.2%,65.2%
Cc1ccc(-c2ccc(SCC(=O)Nc3ccc(Cl)c(C(F)(F)F)c3)nn2)cc1,23.9%,38.7%,–,-32.5% (active),38.6%,13.2%,-35.1% (active),57.6%,2.2% (active),14.9%,-19.7% (active),-23.5% (active),23.2%,16.5%,28.7%,18.9%,15.5%,–,4.76% (active),57.6%
C#CCNC(=O)[C@]12CCC(C)(C)C[C@H]1C1=CC[C@@H]3[C@@](C)(CCC#N)[C@H](C(=C)C)CC[C@@]3(C)[C@]1(C)CC2,91.4%,75.9%,39.6%,66.8%,86.2%,38.2%,83.4%,54.4%,76.3%,33.2%,48.9%,82.5%,64.3%,54.6%,26.3%,42.7%,52.1%,-53.1% (active),–,74.6%
Nc1nc(-c2ccccc2)cc(-c2cc3ccccc3nc2Cl)n1,81.5%,88.4%,–,85.2%,88.3%,78.6%,78.5%,97.8%,84.2%,55.9%,102%,71.4%,73.4%,63.4%,76.9%,92.9%,83.3%,45%,20%,103%
O=C1Nc2cc(Cl)ccc2/C1=C/c1cccc(OCc2ccccc2)c1,3.5% (active),7.06% (active),–,-3.3% (active),-11.4% (active),1.81% (active),-56.8% (active),1.39% (active),-18.1% (active),-24.8% (active),-43.8% (active),16.8%,0.636% (active),–,6.84% (active),-98% (active),-32.6% (active),-82.6% (active),5.55% (active),4.09% (active)
O=C1Nc2ccc(Cl)cc2/C1=C/c1ccc(OCc2ccc(Br)cc2F)cc1,41.1%,19.2%,–,1.46% (active),20.3%,22%,33.3%,65.2%,46.8%,45.7%,40.5%,18.3%,23%,-5.75% (active),41.4%,32.6%,–,7.62% (active),40.7%,63.7%
Cc1cccc2cc(-c3cc(-c4ccccc4)nc(=O)[nH]3)c(Cl)nc12,91.7%,96.6%,–,88.3%,96.3%,76%,78.1%,99.7%,98.6%,64.1%,107%,89.1%,68%,62.6%,–,96.3%,80.1%,54.1%,44.3%,103%
O=C1Nc2ccc(Cl)cc2/C1=C/c1cccc(OCc2ccccc2)c1,45.3%,45.8%,–,-0.942% (active),28.5%,31.7%,35.3%,45.8%,27%,22.3%,30.7%,73.9%,–,3.61% (active),29.3%,22.4%,26.3%,1.77% (active),10.3%,46.9%
O=c1[nH][nH]c(Nc2ccccc2)c1N=Nc1ccc(F)cc1,102%,116%,86.6%,83.1%,81.5%,111%,92.8%,127%,107%,70.1%,107%,59.4%,95.3%,99.9%,95.5%,96.6%,92.1%,102%,–,108%
C=C(C)[C@@H]1CC[C@]2(C)[C@H](CC=C3[C@@H]4CC(C)(C)CC[C@]4(C(=O)N4CCOCC4)CC[C@]32C)[C@@]1(C)CCCN,-93.1% (active),-93.8% (active),-91.4% (active),-90.9% (active),-76% (active),-87.4% (active),-98.6% (active),-92.4% (active),-80% (active),-83.6% (active),-91% (active),-91.2% (active),-93.7% (active),-81.2% (active),-79.8% (active),-96.5% (active),-93.8% (active),-81.7% (active),–,-97% (active)
Cc1nn(-c2ccccc2)c2ncn(CC(=O)N/N=C/c3c[nH]c4ccccc34)c(=O)c12,99.6%,69%,–,89.5%,73.5%,88.7%,84.6%,94.3%,92.3%,89.2%,99.5%,78.5%,91.5%,83.8%,65.4%,85.5%,–,84.4%,84.2%,114%
O=C(CSc1ccc(-c2ccc(Cl)cc2)nn1)Nc1ccc(Cl)c(C(F)(F)F)c1,80%,54.1%,–,71.1%,73.7%,56.3%,60.7%,67.7%,50.6%,25.9%,40.6%,58.6%,71.9%,73.1%,71.9%,55.9%,32.7%,47.3%,9.36% (active),66.9%
CN1CCc2c(sc3ncnc(N/N=C/c4cn(-c5ccccc5)nc4-c4ccc(Br)cc4)c23)C1,56.2%,29.5%,–,83.6%,67.2%,72.9%,15.7%,29.9%,19.4%,27.4%,16.5%,88.8%,62.4%,44.9%,20.8%,50%,67.3%,28.4%,18.5%,68.9%
O=c1[nH]n(C(=S)N/N=C/c2ccc(F)cc2)c(=O)c2ccccc12,68.9%,80.4%,–,57.3%,104%,74.4%,-50.9% (active),95%,78.1%,22.9%,58.1%,97.4%,47.6%,25.6%,58.1%,73.1%,44.7%,–,11.2%,91.5%
Cc1ccc(-c2cc(-c3cc4ccccc4nc3Cl)[nH]c(=O)n2)cc1,14.2%,38.5%,–,-33.9% (active),6.42% (active),16.2%,-42.6% (active),47%,10.2%,-39.8% (active),-15.9% (active),-17.2% (active),3.61% (active),-23.5% (active),20.7%,18.1%,19.3%,-82.4% (active),1.33% (active),43.3%

# From PubChem BioAssay (NCI)
